D1 ag – Allosteric Agonists of the Human D1 Dopamine Receptor: qHTS; D(1A) dopamine receptor (Homo sapiens), P21728; HEK293 T-REx D1 cells, calcium flux, agonist mode; activation, % at 2 µM; 1% of 360,000 active; AID 504660, 2011; in the data active = activation above about 30%; also: 0% is about no effect
Target sequence (P21728 whole entry, looked up): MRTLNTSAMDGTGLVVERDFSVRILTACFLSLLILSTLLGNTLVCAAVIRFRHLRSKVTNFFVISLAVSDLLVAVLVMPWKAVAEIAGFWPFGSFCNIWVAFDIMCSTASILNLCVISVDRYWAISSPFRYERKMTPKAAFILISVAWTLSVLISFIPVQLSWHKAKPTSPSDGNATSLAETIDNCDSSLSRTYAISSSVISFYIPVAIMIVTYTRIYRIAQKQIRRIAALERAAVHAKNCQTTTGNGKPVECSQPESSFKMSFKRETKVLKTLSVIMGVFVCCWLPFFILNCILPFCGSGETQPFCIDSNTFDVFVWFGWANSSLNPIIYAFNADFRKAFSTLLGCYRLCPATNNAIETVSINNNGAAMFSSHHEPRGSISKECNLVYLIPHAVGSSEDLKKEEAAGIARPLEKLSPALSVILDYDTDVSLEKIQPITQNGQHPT
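Agonism was scored from calcium flux recorded over 180 s (1 read/s) after pintool compound addition, following a 10-cycle baseline. Cells were inducible force-coupled HEK293 TREx D1, plated overnight at 30 C and loaded with no-wash calcium dye.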
D3 antag – qHTS of D3 Dopamine Receptor Antagonist: qHTS; D(3) dopamine receptor (Homo sapiens), P35462; max response, negative = inhibition, %; AID 652054, 2013; D3R cells, DiscoveRx beta-arrestin luminescence, antagonist mode; hits give low values; 2.5% of 360,000 active; in the data active = max response below about -50%; inconclusive = no clear call, values can overlap the other calls; also: % is scaled to controls: 0 for no effect and ±100 for the full control effect
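Cells plated overnight at 1500 cells/well, then exposed to library compounds with dopamine controls for 90 minutes at 37 degrees C. DiscoveRx reagent added for 30–60 minutes at room temperature; luminescence read, quantitative HTS format.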
D1 PAM – Potentiators of Human D1 Dopamine Receptor: qHTS. AID 504651, 2011. HEK293 TREx D1 cells, calcium flux, dopamine EC20 potentiation. potentiation, % at 10 µM. 0.036% of 360,000 active. D(1A) dopamine receptor (Homo sapiens), P21728; in the data active = potentiation above about 30%; also: 0% is about no effect
D3 ag – qHTS of D3 Dopamine Receptor Agonist: qHTS; AID 652048, 2013; D3R DiscoveRx beta-arrestin cells, luminescence, 90 min; max activation, %; D(3) dopamine receptor (Homo sapiens), P35462; 0.58% of 410,000 active; in the data active = max activation above about 30%; also: 0% is about no effect
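Cells at 1500/well, incubated overnight, then treated with pinned compounds (dopamine as control) for 90 min at 37 degrees C. DiscoveRx reagent added for 30 - 60 minutes at room temperature; luminescence read.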
D1 antag – Antagonist of Human D 1 Dopamine Receptor: qHTS | D(1A) dopamine receptor (Homo sapiens), P21728 | HEK293 TREx D1 cells, calcium flux, dopamine EC80; hits give low values | activity change, negative = inhibition, % at 10 µM | 3.2% of 360,000 active; in the data active = activity change below about -30%; also: % is scaled to controls: 0 for no effect and ±100 for the full control effect
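Calcium flux readout: force-coupled, inducible Hek293 Trex D1 line, cells induced overnight at 30 C with tetracycline, dye-loaded 30–90 min at RT. Antagonism scored against EC80 dopamine challenge given 180 s after compound.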
* marks the source's active call; other numbers are inactive results; ! = not confirmed by another sample. Hits are enriched below; roughly 6.1% of the tested compounds scored in any of these assays.

How did O=[N+]([O-])c1ccc(C(=S)N2CCN(c3ccc(F)cc3)CC2)cc1 do in these assays?
D1 ag: 0; D3 antag: -1; D1 PAM: 4; D3 ag: -4; D1 antag: -33*

What do the screens show for `CCCCCOC(=O)Cn1c(=O)oc2ccccc21`?
D1 ag: 0; D3 antag: -14; D1 PAM: 2; D3 ag: 3; D1 antag: -17

What do the screens show for `O=C(CSc1ccccn1)NC1CCCc2c1cnn2-c1ccccc1F` (centres undefined)?
D3 antag: 0; D3 ag: -14

How did COc1ccccc1C(=O)NC(CCSC)C(=O)NCCCSc1ccccc1 (centres undefined) do in these assays?
D1 ag: 92*; D3 antag: -14; D1 PAM: 0; D3 ag: 1; D1 antag: -1

How did Cc1cc(=O)[nH]c2nnc(SCC(=O)Nc3ccc(OC(F)(F)F)cc3)n12 do in these assays?
D1 ag: -2; D1 PAM: 1; D3 ag: 47*

What do the screens show for `CN(C)CCNC(=O)c1ccc2c(c1)NC(=O)C(CS(=O)(=O)Cc1cccc(Br)c1)N2` (centres undefined)?
D1 ag: -2; D1 PAM: 0; D3 ag: -9; D1 antag: 1

How did COc1cc(NC(=O)c2sc3nc(C)nc(N4CCOCC4)c3c2C)cc(OC)c1OC do in these assays?
D1 ag: -1; D3 antag: 43; D1 PAM: -7; D3 ag: 34*; D1 antag: -3

Results for COc1ccccc1N1CCN(C(=O)c2ccc(CN3CCOCC3)cc2)CC1 ?
D1 ag: 0; D3 antag: 27; D1 PAM: -3; D3 ag: 0; D1 antag: 1

What do the screens show for `CCn1c(CCNC(=O)c2ccco2)nc2ccccc21`?
D1 ag: 1; D3 antag: -16; D1 PAM: -9; D3 ag: 0; D1 antag: 0

How did O=C(CCOc1ccccc1)Nc1ccc(Cl)c(S(=O)(=O)N2CCOCC2)c1 do in these assays?
D1 ag: 2; D3 antag: 8; D1 PAM: 5; D3 ag: 4; D1 antag: -1

Results for O=C(O)c1cccnc1SCc1cccc(Cl)c1 ?
D1 ag: 1; D3 antag: 5; D1 PAM: -13; D3 ag: 5; D1 antag: -40*!

What do the screens show for `O=Cc1c(Sc2ccccn2)nc2ccccn2c1=O`?
D1 ag: 1; D3 antag: -52*; D1 PAM: 8; D3 ag: 3; D1 antag: -1

What do the screens show for `CCCCN(C(=O)c1ccc2c(c1)NC(=O)CS2)c1ccccc1`?
D1 ag: 10; D3 antag: 5; D3 ag: -8; D1 antag: -36*

How did Clc1ccc(N2CCN(Cc3c[nH]c4ncccc34)CC2)cc1 do in these assays?
D3 antag: -78*

What do the screens show for `COC(=O)c1cc2ccsc2n1CC(=O)NCC1CCCO1` (centres undefined)?
D1 ag: 1; D3 antag: -3; D1 PAM: 0; D3 ag: -1; D1 antag: 17

Results for O=C(NCCO)N1c2ccccc2Sc2ccccc21 ?
D1 ag: 2; D3 antag: 5; D1 PAM: -10; D3 ag: 3; D1 antag: 3

Results for CC1(C(=O)NS(=O)(=O)c2ccccc2Cl)CCN1C(=O)COc1ccc(Cl)cc1 (centres undefined) ?
D3 antag: -4; D3 ag: 5

How did CCOC(=O)C1CCCN(CCC(=O)Nc2cc(C)cc(C)c2)C1 (centres undefined) do in these assays?
D1 ag: 1; D3 antag: -24; D1 PAM: -2; D3 ag: -16; D1 antag: -3

Results for COc1cc(C=C2C(=O)C=CC2=O)ccc1O ?
D3 antag: -136*; D3 ag: -19

How did CCN1CCCC1CNC(=O)c1cc2c(-c3cccc(OC)c3)nn(C)c2s1 (centres undefined) do in these assays?
D1 ag: 3; D3 antag: -72*; D1 PAM: -4; D3 ag: 1; D1 antag: 0

What do the screens show for `COc1cccc(NC(=O)Nc2nc(-c3ccc(OC)c(OC)c3)cs2)c1`?
D1 ag: 8; D3 antag: 118; D1 PAM: -8; D3 ag: 49*; D1 antag: -40*

What do the screens show for `O=C(OC1CCCCC1=O)c1ccc(F)c(S(=O)(=O)N2CCOCC2)c1` (centres undefined)?
D1 ag: 3; D3 antag: 23; D1 PAM: -6; D3 ag: 5; D1 antag: 1

How did Cc1ccc(-n2c(=O)[nH]c3cc(C(=O)NCCc4ccccc4)ccc3c2=O)cc1 do in these assays?
D1 ag: 3; D1 PAM: -1; D3 ag: 9; D1 antag: -21

How did Cn1cc(S(=O)(=O)N2CCCCCC2)cc1C(=O)NCc1ccc(Cl)cc1 do in these assays?
D1 ag: 8; D1 PAM: -4; D3 ag: 9; D1 antag: -6

Results for CN1CCN(C(=O)c2cc3sccc3n2CC(=O)c2ccccc2)CC1 ?
D1 ag: 0; D3 antag: -62*; D1 PAM: -1; D3 ag: -38; D1 antag: -8

How did Cc1ncc(CN2CCC(C(=O)Nc3ccc(Oc4cccnc4)cc3)CC2)cn1 do in these assays?
D1 ag: 3; D3 antag: -22; D1 PAM: 2; D3 ag: -4; D1 antag: -6

What do the screens show for `CCCc1cc(N2CCN(c3ccccc3)CC2)n2cnnc2n1`?
D1 ag: 3; D1 PAM: -2; D3 ag: -2; D1 antag: 3

Results for CCCCn1c(N)c(N(CC)C(=O)c2cccs2)c(=O)[nH]c1=O ?
D3 antag: 20; D3 ag: -5

What do the screens show for `O=C(CNC(=O)C1COc2ccccc2O1)N/N=C\c1cccc(O)c1` (centres undefined)?
D1 ag: 0; D3 antag: -1; D1 PAM: -9; D3 ag: 3; D1 antag: -5

Screening data from PubChem.
